# Measured values as given in PubChem BioAssay (NCATS).
# Inconclusive results are not listed. Entries that show only a call come without a potency. Activity calls are given as the source filed them. Unless noted, the call rests on the fitted dose curve; in most records, active means well fitted curve in the direction sought with a large enough effect; inconclusive means small, poorly fitted or top-dose-only effect, or another doubt; inactive means no such curve, though single readings can be large; an effect the other way counts as inactive or inconclusive.
# What was measured:
# [1] = qHTS profiling for inhibitors of Plasmodium falciparum proliferation (AID 504749); further: potency means the concentration at half of the fitted maximal effect; on all read-outs here: nearly all actives have a fitted effect of over 60% in size; details: P. falciparum in erythrocytes, SYBR Green DNA, 72 h; for activity, negative = inhibition: at 28.7 µM (top of the series)
# In short: (§1)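 Infected RBCs, 0.3% parasitemia/2.5% Hct final; cpd 72 h, 37 C, 5% CO2; lysis buffer with saponin/triton/SYBR Green I, o/n RT dark; FI 485/535; norm. to artemisinin (0.29 uM) and DMSO.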
# 3D7 = test: as above; details: P. falciparum in erythrocytes, SYBR Green DNA, 72 h; series mostly up to 28.7 µM
# In short: as §1
# 7G8 = test: as above; details: P. falciparum in erythrocytes, SYBR Green DNA, 72 h; series mostly up to 28.7 µM
# In short: as §1
# AA1029 = test: as above; details: P. falciparum in erythrocytes, SYBR Green DNA, 72 h; series mostly up to 28.7 µM
# In short: as §1
# AS120 = test: as above; details: P. falciparum in erythrocytes, SYBR Green DNA, 72 h; series mostly up to 28.7 µM
# In short: as §1
# ATS189 = test: as above; details: P. falciparum in erythrocytes, SYBR Green DNA, 72 h; series mostly up to 28.7 µM
# In short: as §1
# ATS95 = test: as above; details: P. falciparum in erythrocytes, SYBR Green DNA, 72 h; series mostly up to 28.7 µM
# In short: as §1
# C2A = test: as above; details: P. falciparum in erythrocytes, SYBR Green DNA, 72 h; series mostly up to 28.7 µM
# In short: as §1
# CP185 = test: as above; details: P. falciparum in erythrocytes, SYBR Green DNA, 72 h; series mostly up to 28.7 µM
# In short: as §1
# CP191 = test: as above; details: P. falciparum in erythrocytes, SYBR Green DNA, 72 h; series mostly up to 28.7 µM
# In short: as §1
# CP192 = test: as above; details: P. falciparum in erythrocytes, SYBR Green DNA, 72 h; series mostly up to 28.7 µM
# In short: as §1
# CP194 = test: as above; details: P. falciparum in erythrocytes, SYBR Green DNA, 72 h; series mostly up to 28.7 µM
# In short: as §1
# CP201 = test: as above; details: P. falciparum in erythrocytes, SYBR Green DNA, 72 h; series mostly up to 28.7 µM
# In short: as §1
# CP203 = test: as above; details: P. falciparum in erythrocytes, SYBR Green DNA, 72 h; series mostly up to 28.7 µM
# In short: as §1
# [2] = qHTS drug screen for cell cycle checkpoint inhibitors in PARPi-resistant BRCA-mutant ovarian cancer cell lines. (AID 1963452; calls by dose curve); details: PEO1/OlaR viability, CellTiter-Glo luminescence, 96 h, stronger effect = lower value
# In short: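 PEO1, PEO4 and PEO1/OlaR ovarian cancer cells, 600 per well, exposed 96 h at 37C to a dilution series. Viability read by CellTiter-Glo luminescence, normalized to DMSO and empty wells; activity summarized as Z-AUC.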
# [3] = qHTS Counterscreen for compound interference against the NCATS DSHEA and TCM libraries (AID 1919978); details: firefly luciferase detection reagent interference, luminescence;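 further: compounds preincubated with 1 µM D-luciferin or buffer before detection reagent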
# In short: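 Compounds, titrated from 19.5 nM to 39.8 uM final, were pinned onto 1 uM D-luciferin or plain 100 mM potassium phosphate. After 15 min at room temperature, luciferin detection reagent was added for 30 min before the luminescence read.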
# [4] = Dual reporter qHTS for agonist of Pregnane X Receptor (hPXR) against the NCATS DSHEA and TCM libraries: Fluorescence readout (AID 1920058); details: PXR dual reporter cells; series mostly up to 40 µM
# In short: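 HepG2 hPXR-Luc, 2000 cells/well, 5 h attach; cpds ~24 h, 37 °C/5% CO2; CellTiter-Fluor 1 h; fluor. Ex/Em 405/540 nm = viability.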
# [5] = molecular target: Nuclear receptor subfamily 1 group I member 2 (Homo sapiens) (UniProt O75469); test: Dual reporter qHTS for antagonist of Pregnane X Receptor (hPXR) against the NCATS DSHEA and TCM libraries: Luminescence Readout (AID 1920060); details: hPXR dual reporter cells, luciferase luminescence, antagonist mode; series mostly up to 40 µM
# In short: (§2)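 Rifampicin-stimulated (2 uM final) hPXR-luciferase HepG2 cells were treated for 24 h with DSNP/TCM substances. Viability came from CellTiter-Fluor fluorescence, reporter activity from ONE-Glo luminescence.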
# [6] = Dual reporter qHTS for antagonist of Pregnane X Receptor (hPXR) against the NCATS DSHEA and TCM libraries: Fluorescence Readout (AID 1920061); details: PXR dual reporter cells, antagonist mode; series mostly up to 40 µM
# In short: as §2
# [7] = measured here: PEO1 parental Z-AUC
# Chain of Nuclear receptor subfamily 1 group I member 2 (Homo sapiens) (O75469 whole entry, looked up): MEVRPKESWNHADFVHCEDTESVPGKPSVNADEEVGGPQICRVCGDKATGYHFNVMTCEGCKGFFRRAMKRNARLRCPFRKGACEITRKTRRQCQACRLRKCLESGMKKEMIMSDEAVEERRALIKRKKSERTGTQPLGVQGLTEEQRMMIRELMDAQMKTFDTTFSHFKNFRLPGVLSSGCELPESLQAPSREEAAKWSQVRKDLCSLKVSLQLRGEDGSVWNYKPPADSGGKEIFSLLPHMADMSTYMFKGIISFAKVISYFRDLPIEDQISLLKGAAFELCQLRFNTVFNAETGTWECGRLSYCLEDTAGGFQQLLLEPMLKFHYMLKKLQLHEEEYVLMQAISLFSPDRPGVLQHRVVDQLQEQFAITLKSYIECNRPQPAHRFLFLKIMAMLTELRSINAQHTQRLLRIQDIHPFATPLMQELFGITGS
smiles,measurement,setting,value
CCOC(=O)c1ccccc1O,"activity, negative = inhibition",[1]; parasite line A,4.06% (inactive)
same,"activity, negative = inhibition",[1]; parasite line B,15.6% (inactive)
same,Potency,3D7,inactive
same,Potency,7G8,inactive
same,Potency,AA1029,inactive
same,Potency,AS120,inactive
same,Potency,ATS189,inactive
same,Potency,ATS95,inactive
same,Potency,C2A,inactive
same,Potency,CP185,inactive
same,Potency,CP191,inactive
same,Potency,CP192,inactive
same,Potency,CP194,inactive
same,Potency,CP201,inactive
same,Potency,CP203,inactive
C[N+]1(C)C2CC(OC(=O)[C@H](CO)c3ccccc3)CC1C1OC12 (some centres undefined),Z-AUC,[2],1.57 (inactive)
same,Z-AUC,[2]; [7],1.91
same,Z-AUC,[2]; measured here: PEO4 Z-AUC,2.01
C[S+](CC[C@H](N)C(=O)O)C[C@H]1O[C@@H](n2cnc3c(N)ncnc32)[C@H](O)[C@@H]1O (some centres undefined),max response,[3],-4.63% (inactive)
same,outcome,[4],inactive
same,outcome,[5],inactive
same,outcome,[6],inactive
same,Potency,3D7,inactive
same,Potency,7G8,inactive
same,Potency,AS120,inactive
same,Potency,C2A,inactive
same,Potency,CP192,inactive
same,Potency,CP194,inactive
same,Potency,CP201,inactive
same,Potency,CP203,inactive
O=C(O)/C=C/C(O)c1ccc(Cl)cc1 (centres undefined),"activity, negative = inhibition",[1]; parasite line A,0.108% (inactive)
same,"activity, negative = inhibition",[1]; parasite line B,10.3% (inactive)
same,Potency,3D7,inactive
same,Potency,7G8,inactive
same,Potency,AA1029,inactive
same,Potency,AS120,inactive
same,Potency,ATS189,inactive
same,Potency,ATS95,inactive
same,Potency,C2A,inactive
same,Potency,CP185,inactive
same,Potency,CP191,inactive
same,Potency,CP192,inactive
same,Potency,CP194,inactive
same,Potency,CP201,inactive
same,Potency,CP203,inactive
C#C[C@]1(O)CC[C@H]2[C@@H]3CCc4cc(O)ccc4[C@H]3CC[C@@]21C,Z-AUC,[2],-0.519 (inactive)
same,Z-AUC,[2]; [7],0.139
same,Z-AUC,[2]; measured here: PEO4 Z-AUC,0.344
same,"activity, negative = inhibition",[1]; parasite line A,17.5% (inactive)
same,"activity, negative = inhibition",[1]; parasite line B,5.92% (inactive)
same,Potency,3D7,inactive
same,Potency,7G8,inactive
same,Potency,AA1029,inactive
same,Potency,AS120,inactive
same,Potency,ATS189,inactive
same,Potency,ATS95,inactive
same,Potency,C2A,inactive
same,Potency,CP185,inactive
same,Potency,CP191,inactive
same,Potency,CP192,inactive
same,Potency,CP194,inactive
same,Potency,CP201,inactive
same,Potency,CP203,inactive
O=C(Nc1ccc(C(=O)O)c(O)c1)c1ccccc1,"activity, negative = inhibition",[1]; parasite line A,-20.7% (inactive)
same,"activity, negative = inhibition",[1]; parasite line B,-1.01% (inactive)
same,Potency,3D7,inactive
same,Potency,7G8,inactive
same,Potency,AA1029,inactive
same,Potency,AS120,inactive
same,Potency,ATS189,inactive
same,Potency,ATS95,inactive
same,Potency,C2A,inactive
same,Potency,CP185,inactive
same,Potency,CP191,inactive
same,Potency,CP192,inactive
same,Potency,CP194,inactive
same,Potency,CP201,inactive
same,Potency,CP203,inactive
CN1CCN(c2cc3c(nn2)Oc2ccccc2N3C)CC1,"activity, negative = inhibition",[1]; parasite line A,11.3% (inactive)
same,"activity, negative = inhibition",[1]; parasite line B,1.64% (inactive)
same,Potency,3D7,inactive
same,Potency,7G8,inactive
same,Potency,AA1029,inactive
same,Potency,AS120,inactive
same,Potency,ATS189,inactive
same,Potency,ATS95,inactive
same,Potency,C2A,inactive
same,Potency,CP185,inactive
same,Potency,CP191,inactive
same,Potency,CP192,inactive
same,Potency,CP194,inactive
same,Potency,CP201,inactive
same,Potency,CP203,inactive
COc1cc(SC)ccc1C(=O)N1CCC(Cc2ccccc2)CC1,Z-AUC,[2],0.323 (inactive)
same,Z-AUC,[2]; [7],1.42
same,Z-AUC,[2]; measured here: PEO4 Z-AUC,1.59
C=CC(N)CCC(=O)O (centres undefined),"activity, negative = inhibition",[1]; parasite line A,0.626% (inactive)
same,"activity, negative = inhibition",[1]; parasite line B,10.5% (inactive)
same,Potency,3D7,inactive
same,Potency,7G8,inactive
same,Potency,AA1029,inactive
same,Potency,AS120,inactive
same,Potency,ATS189,inactive
same,Potency,ATS95,inactive
same,Potency,C2A,inactive
same,Potency,CP185,inactive
same,Potency,CP191,inactive
same,Potency,CP192,inactive
same,Potency,CP194,inactive
same,Potency,CP201,inactive
same,Potency,CP203,inactive
COc1ccc(-c2cc(=S)ss2)cc1,"activity, negative = inhibition",[1]; parasite line A,-10.3% (inactive)
same,"activity, negative = inhibition",[1]; parasite line B,-12.9% (inactive)
same,Potency,3D7,inactive
same,Potency,7G8,12600 nM (active)
same,Potency,AA1029,inactive
same,Potency,AS120,inactive
same,Potency,ATS189,inactive
same,Potency,ATS95,inactive
same,Potency,C2A,inactive
same,Potency,CP185,inactive
same,Potency,CP191,inactive
same,Potency,CP192,inactive
same,Potency,CP194,inactive
same,Potency,CP201,inactive
Nc1ccc(C(=O)O)c(O)c1,"activity, negative = inhibition",[1]; parasite line A,9.01% (inactive)
same,"activity, negative = inhibition",[1]; parasite line B,-22.6% (inactive)
same,Potency,3D7,inactive
same,Potency,7G8,inactive
same,Potency,AA1029,inactive
same,Potency,AS120,inactive
same,Potency,ATS189,inactive
same,Potency,ATS95,inactive
same,Potency,C2A,inactive
same,Potency,CP185,inactive
same,Potency,CP191,inactive
same,Potency,CP192,inactive
same,Potency,CP194,inactive
same,Potency,CP201,inactive
Cc1[nH]cnc1CN1CCc2c(c3ccccc3n2C)C1=O,"activity, negative = inhibition",[1]; parasite line A,12% (inactive)
same,"activity, negative = inhibition",[1]; parasite line B,7.41% (inactive)
same,Potency,3D7,inactive
same,Potency,7G8,inactive
same,Potency,AA1029,inactive
same,Potency,AS120,inactive
same,Potency,ATS189,inactive
same,Potency,ATS95,inactive
same,Potency,C2A,inactive
same,Potency,CP185,inactive
same,Potency,CP191,inactive
same,Potency,CP192,inactive
same,Potency,CP194,inactive
same,Potency,CP201,inactive
same,Potency,CP203,inactive
O=C(O)[C@H](O)[C@@H](O)[C@H](O)[C@H](O)CO,"activity, negative = inhibition",[1]; parasite line A,1.4% (inactive)
same,"activity, negative = inhibition",[1]; parasite line B,5.65% (inactive)
same,Potency,3D7,inactive
same,Potency,7G8,inactive
same,Potency,AA1029,inactive
same,Potency,AS120,inactive
same,Potency,ATS189,inactive
same,Potency,ATS95,inactive
same,Potency,C2A,inactive
same,Potency,CP185,inactive
same,Potency,CP191,inactive
same,Potency,CP192,inactive
same,Potency,CP194,inactive
same,Potency,CP201,inactive
same,Potency,CP203,inactive
CC1(C)S[C@@H]2[C@H](NC(=O)[C@H](NC(=O)N3CCN(S(C)(=O)=O)C3=O)c3ccccc3)C(=O)N2[C@H]1C(=O)O,"activity, negative = inhibition",[1]; parasite line A,-8.81% (inactive)
same,"activity, negative = inhibition",[1]; parasite line B,-7.98% (inactive)
same,Potency,3D7,inactive
same,Potency,7G8,inactive
same,Potency,AA1029,inactive
same,Potency,AS120,inactive
same,Potency,ATS189,inactive
same,Potency,ATS95,inactive
same,Potency,C2A,inactive
same,Potency,CP185,inactive
same,Potency,CP191,inactive
same,Potency,CP192,inactive
same,Potency,CP194,inactive
same,Potency,CP201,inactive
same,Potency,CP203,inactive
[O-][n+]1ccccc1SSc1cccc[n+]1[O-],Potency,[1]; parasite line A,891 nM (active)
same,Potency,[1]; parasite line B,891 nM (active)
same,Potency,3D7,891 nM (active)
same,Potency,7G8,891 nM (active)
same,Potency,AA1029,891 nM (active)
same,Potency,AS120,891 nM (active)
same,Potency,ATS189,1120 nM (active)
same,Potency,ATS95,891 nM (active)
same,Potency,C2A,891 nM (active)
same,Potency,CP185,1120 nM (active)
same,Potency,CP191,1260 nM (active)
same,Potency,CP192,1350 nM (active)
same,Potency,CP194,1070 nM (active)
same,Potency,CP201,1900 nM (active)
same,Potency,CP203,1350 nM (active)
CC(C(=O)O)c1ccc2c(c1)[nH]c1ccc(Cl)cc12 (centres undefined),"activity, negative = inhibition",[1]; parasite line A,3.75% (inactive)
same,"activity, negative = inhibition",[1]; parasite line B,2.58% (inactive)
same,Potency,3D7,inactive
same,Potency,7G8,inactive
same,Potency,AA1029,inactive
same,Potency,AS120,inactive
same,Potency,ATS189,inactive
same,Potency,ATS95,inactive
same,Potency,C2A,inactive
same,Potency,CP185,inactive
same,Potency,CP191,inactive
same,Potency,CP192,inactive
same,Potency,CP194,inactive
same,Potency,CP201,inactive
same,Potency,CP203,inactive
